High-throughput results: PubChem BioAssay, National Center for Advancing Translational Sciences (NCATS)
BAZ2B inh = inhibitors of human BAZ2B bromodomain; AlphaScreen BAZ2B-H3K14Ac peptide displacement; Q9UIF8; Potency, µM (doses to about 114 µM), usual class: inhibitors; 360,000 tested, 4.4% active; further: nearly all actives have a fitted effect of over 60% in size
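Inhibition is scored as reduced AlphaScreen emission. The BAZ2B/b-H3(5-23)K14Ac complex (50 nM each) in PBS pH 7.4, 0.01% Tween-20 meets compound (up to 110 uM) for 30 min at RT before bead addition.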
JMJD2A Tudor = blocks the human JMJD2A Tudor domain; O75164; AlphaScreen JMJD2A-Tudor / H3K4me3 peptide binding; Potency, µM (top dose mostly 114 µM), most hits filed as inhibitors; 390,000 tested, 4.4% active; further: nearly all actives have a fitted effect of over 50% in size
G9a block = blocks human histone lysine methyltransferase G9a; Potency, µM (doses to about 102 µM), actives largely listed as inhibitors; AID 504332; 350,000 tested, 8.8% active; G9a H3K9 monomethylation, AlphaScreen, 2 h; further: nearly all actives have a fitted effect of over 75% in size
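Methyltransferase reactions run at room temperature for 2 h (20 nM enzyme, 500 nM biotin-H3K9 peptide, 20 uM SAM) after a 15 min compound preincubation; product detected by AlphaScreen beads and anti-H3K9me1 antibody.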
HP1b binding inh = HP1-beta chromodomain-methylated histone interaction inhibition; Potency, µM (titrated, usually from 114 µM), actives largely listed as inhibitors; AlphaScreen HP1-beta / biotin-H3K9me3 peptide binding; 390,000 tested, 0.56% active; P83916; further: nearly all actives have a fitted effect of over 70% in size
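Compound inhibition of the preformed complex between 50 nM HP1-beta and 50 nM biotinylated H3K9me3 peptide was read by AlphaScreen. Buffer was PBS pH 7.4 with 0.01% Tween-20. Incubations ran 30 min at room temperature, with 10 ug/mL donor/acceptor beads.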
GLS inhibitor = glutaminase GLS (human) inhibition. O94925. GLS enzymatic activity, qHTS titration. Potency, µM (doses to about 45.5 µM), most hits filed as inhibitors. 410,000 tested, 0.21% active. AID 624170
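Two-point fluorescence kinetic (t0, 30 min RT) for hKGA; glutamate detected via glutamate oxidase–HRP–Amplex Red. Substrate: 1 mM L-glutamine solution; buffer 45 mM KH2PO4, pH 8.2.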
Numbers stand for hits; i = inactive; ? = inconclusive; nt = no result given; [ ] = another dose, or the depositor's remark. This is a sample that favours compounds with a hit; in the whole collection about 10% have one here. The call rests on the fitted dose curve; in most records, active means well fitted curve in the direction sought with a large enough effect; inconclusive means small, poorly fitted or top-dose-only effect, or another doubt; inactive means no such curve, though single readings can be large; an effect the other way counts as inactive or inconclusive.

SMILES	BAZ2B inh	JMJD2A Tudor	G9a block	HP1b binding inh	GLS inhibitor
Cc1ccc(NC(=O)C(=O)NCC(c2cccnc2)N2CCN(Cc3ccccc3)CC2)cc1F (stereo unspecified)	i	i	?	i	i
COc1ccc(C(=O)Oc2c(CN3CCOCC3)cc(Cl)c3cccnc23)cc1	50µM	?	?	i	i
COc1ccc([N+](=O)[O-])cc1N(CC(=O)N1CCN(Cc2ccccc2)CC1)S(C)(=O)=O	i	?	i	i	?
Cc1ccc(NC(=O)c2cc(N3C(=O)C4CCCCC4C3=O)ccc2N2CCOCC2)cc1 (stereo unspecified)	i	i	nt	i	i
NC(=O)c1cc2c3ccccc3ccn2c1-c1ccccc1	32µM	32µM	35µM	?	i
COC(=O)C1=C(C)N(Cc2ccccc2)C(=NCc2ccco2)N[C@H]1c1ccc(Br)cc1	79.4µM	nt	i[12.7 µM]	nt	nt
Cc1ccc2cc3c(N)c(C(=O)Nc4c(C)[nH]c(=O)[nH]c4=O)sc3nc2c1	?	i	10µM	i	i
COc1ccc(CNC(=O)CCCn2nc(C)c3c(C)n(-c4ccc(C)cc4)nc3c2=O)cc1OC	i	i	i	i	i
CC(Oc1ccccc1)C(=O)Nc1nnc2n1CCS2 (stereo unspecified)	20µM	28µM	1.6µM	i	i
COc1ccc(N/C(C)=C/C(=S)Nc2ccccc2)cc1	i	i	i	i	13µM
CCOc1ccc(NC(=O)c2cc(=O)[nH]c3ccccc23)cc1	56.2µM	i	nt	i	i
Cc1cccc(OCCn2c(=S)[nH]c3ccccc32)c1	?	?	1.6µM	i	i
O=C(C(c1ccccc1)C(O)(c1ccccc1)c1ccccc1)N1CCOCC1 (stereo unspecified)	nt	i	nt	i	i
Cc1ccc(CCNC(=O)c2c(C)oc3nc(C)nc(N4CCOCC4)c23)cc1	i	i	i	i	i
Cc1ccc2nc(N3C(=O)C(O)=C(C(=O)c4ccc(C)o4)C3c3cccc(O)c3)sc2c1 (stereo unspecified)	?	?	31.6µM	i	i
O=P(O)(c1ccccc1)c1ccccc1O	i	?	i	i	i
CC(=O)Nc1cc[n+](C(C)C(=O)c2ccc(Cl)cc2)cc1 (stereo unspecified)	i	i	i	i	i
CC1CCc2sc3ncnc(N4CCN(CCO)CC4)c3c2C1 (stereo unspecified)	i	i	i[0.501 µM]	i	i
COc1ccc(N/C(C)=C/C(=O)c2ccccc2)cc1	?	?	?	?	i
S=c1[nH]nc2ccccn12	nt	6.3µM	nt	?	i
Cc1cc(C)cc(NC(=O)Cc2ccc(-n3cccc3)cc2)c1	i	i	i	i	i
O=C(c1cc([N+](=O)[O-])cc([N+](=O)[O-])c1)N(Cc1nnc(-c2ccccc2Cl)o1)C1CC1	i	?	?	i	i
O=C(O)c1cccc(N/N=C/c2cn(-c3ccccc3)nc2-c2cccs2)c1	?	?	35µM	i	?
CCN(CC)C(=O)Cn1cc(S(=O)(=O)CC(=O)N2CCCCCC2)c2ccccc21	nt	i	?	i	i
COc1ccc(-c2nc3ccc(C)cn3c2NCc2ccccc2)cc1SC1CCCCC1	50µM	79µM	i[2.33 µM]	i	i
SMILES	BAZ2B inh	JMJD2A Tudor	G9a block	HP1b binding inh	GLS inhibitor
C=CCn1c(O)c(N=NC(=S)Nc2ccc(OC)c(Cl)c2)c2ccccc21	7.9µM	?	35µM	?	i
CN(N)C(=S)Nc1ccc(F)cc1	i	i	50µM	i	i
CC(=O)N/C(=C\c1ccc2c(c1)OCO2)C(=O)NC(C(=O)O)c1ccccc1 (stereo unspecified)	i	i	89µM	i	i
COc1ccc(CC(NC(C)=O)C(=O)NC2CCN(C(=O)C3CCCCC3)CC2)cc1OC (stereo unspecified)	i	i	i	i	i
Cc1ccc(/C=C/C(=O)N2CCN(S(=O)(=O)c3ccc(C)c(C)c3)CC2)o1	?	45µM	2.8µM	?	i
CCN(c1cccc(C)c1)C(C(=O)Nc1ccc(OC)cc1)c1cc2c(cc1[N+](=O)[O-])OCO2 (stereo unspecified)	?	?	?	?	i
N#CC1(NC(=O)CSc2nnc(-c3ccccc3F)o2)CCCCC1	i	i	40µM	i	i
Cc1ccc(OCc2ccc(C(=O)NNC(=S)NCC3CCCO3)o2)c([N+](=O)[O-])c1 (stereo unspecified)	i	i	nt	i	i
COc1cnc(-c2ccccn2)nc1Oc1c(C)cccc1C	22.4µM	i	?	i	i
O=Cc1ccc(OC(=O)C2CC(=O)N(c3ccc(F)cc3)C2)cc1 (stereo unspecified)	i	i	50µM	i	i
CCC(C)(C)NC(=O)C(c1cccn1C)N(C(=O)Cn1nnc2ccccc21)c1ccc(NC(C)=O)cc1 (stereo unspecified)	i	i	nt	i	i
